In the library only some 4.7% were active in any assay of this set; here they are far more common.
ADAM17 inh: ADAM17 inhibition, QFRET primary screen; 370,000 compounds, 0.83% hits; P78536; recombinant ADAM17, EDANS/DABCYL FRET peptide cleavage; inhibition, % at 6.95 µM;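 active = inhibition above the mean of compounds lying between control limits plus 3 SD, set per campaign, cut at about 8.5% in these data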;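 also: 0% = DMSO-only wells as the low control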
Target sequence (P78536 215-824 limits assumed): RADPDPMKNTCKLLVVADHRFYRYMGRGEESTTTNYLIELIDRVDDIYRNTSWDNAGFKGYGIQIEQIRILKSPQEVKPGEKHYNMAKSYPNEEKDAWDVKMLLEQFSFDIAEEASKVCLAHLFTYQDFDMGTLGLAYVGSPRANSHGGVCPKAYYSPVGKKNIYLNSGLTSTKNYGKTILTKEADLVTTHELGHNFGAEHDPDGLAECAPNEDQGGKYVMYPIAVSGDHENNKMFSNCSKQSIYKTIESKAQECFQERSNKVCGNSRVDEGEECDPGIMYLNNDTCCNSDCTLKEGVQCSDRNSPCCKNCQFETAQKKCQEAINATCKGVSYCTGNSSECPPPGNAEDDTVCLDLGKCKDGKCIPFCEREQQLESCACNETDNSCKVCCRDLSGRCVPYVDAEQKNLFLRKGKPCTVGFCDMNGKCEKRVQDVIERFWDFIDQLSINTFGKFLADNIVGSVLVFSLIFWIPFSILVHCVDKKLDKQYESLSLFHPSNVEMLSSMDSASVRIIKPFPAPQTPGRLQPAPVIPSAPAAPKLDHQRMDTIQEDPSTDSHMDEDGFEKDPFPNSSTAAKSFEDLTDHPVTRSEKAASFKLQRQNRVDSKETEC
proKLK7 act: activators of human kallikrein-7 zymogen; P49862; activation, % at 7 µM; AID 652039; purified proKLK7, EDANS-DABCYL substrate fluorescence; 100% is mature enzyme control, 0% vehicle; 370,000 compounds, 0.9% hits;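 active = activation above the mean of all tested compounds plus 3 SD, computed per campaign excluding outliers beyond control limits, cut at about 13% in these data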
Pemphigus Ab inh: blocks pemphigus antibody binding to human desmoglein-3; binding (percent of control), % at 10 µM; 310,000 compounds, 0.48% hits; DSG3-coupled beads, scFv-anti-DSG3-GFP binding, flow cytometry; active compounds read low; AID 588358;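 active = binding more than 3 SD below its plate's average and above zero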;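 also: hits lower antibody fragment binding to DSG3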
rCAG binder: r(CAG) repeat RNA binding; inhibition, % at 3 µM; TO-PRO-1 dye displacement fluorescence; 370,000 compounds, 1.3% hits; AID 651821;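 active = inhibition above the plate cutoff, the mean of all test compounds on that plate plus 3 SD, cut at about 35% in these data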;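 also: 0% = DMSO alone and 100% = 100 µM mitoxantrone as full dye displacement; higher means more dye released from RNA so lower well fluorescence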
MPTP inh: permeability transition pore inhibition; inhibition, % at 10 µM; isolated mouse mitochondria, Ca2+ swelling absorbance, 30 min; 360,000 compounds, 1.4% hits;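 active = inhibition of 50% or more, scaled per plate between neutral and stimulator controls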;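 also: 0% = DMSO wells given calcium and 100% = 1 mM EGTA wells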
ADAM10 inh: inhibits human ADAM10 | O14672 | recombinant ADAM10, EDANS/DABCYL FRET peptide cleavage, 3 h | inhibition, % at 7 µM | 370,000 compounds, 0.62% hits;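 active = inhibition above a per-campaign cutoff equal to the mean of compounds falling between control-based bounds plus 3 SD, cut at about 20% in these data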;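 also: 0% = DMSO wells while the 100% control is not disclosed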
ADAM10 confirm: human ADAM10 inhibition, confirmation | shares compounds with ADAM10 inh | ADAM10 QFRET peptide cleavage, EDANS fluorescence | inhibition, % at 6.95 µM | 2,100 compounds, 1% hits | AID 743208;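 active = inhibition above about 20% chosen separately for each screening run, limit read from the data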;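 also: 0% = DMSO wells and 100% = marimastat wells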
ADAM17 ctr: inhibits human ADAM17 in ADAM10 exosite counter-screen. shares compounds with ADAM10 inh. ADAM17 QFRET peptide cleavage, EDANS fluorescence. 2,100 compounds, 0.5% hits. inhibition, % at 6.95 µM;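 active = mean triplicate inhibition above the solvent-only control wells' mean plus 3 SD, cut at about 12% in these data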;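 also: 0% = DMSO wells and 100% = marimastat wells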
ADAM10 ctr: ADAM10 inhibition, counter-screen for ADAM17 exosite hits; inhibition, % at 6.95 µM; recombinant ADAM10, EDANS/DABCYL FRET peptide cleavage, 3 h; AID 743256; 2,900 compounds, 47% hits; shares compounds with ADAM17 inh;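 active = mean inhibition over the triplicate runs exceeds the activity threshold set in the earlier primary screen, cut at about 20% in these data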;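 also: 0% = DMSO wells and 100% = marimastat wells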
ADAM17 confirm: human ADAM17 inhibition, confirmation | recombinant ADAM17, EDANS/DABCYL QFRET peptide cleavage | inhibition, % at 6.95 µM | 2,900 compounds, 65% hits | shares compounds with ADAM17 inh;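 active = mean inhibition across replicates above the hit cutoff set in the primary screen, cut at about 8.5% in these data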;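 also: 0% = DMSO wells and 100% = marimastat wells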
* = called active by the depositor; i = inactive; x = no result shown.

SMILES | ADAM17 inh | proKLK7 act | Pemphigus Ab inh | rCAG binder | MPTP inh | ADAM10 inh | ADAM10 confirm | ADAM17 ctr | ADAM10 ctr | ADAM17 confirm
N#C/C(=N\Nc1ccccc1[N+](=O)[O-])C(=N)N1CCCCC1 | 0 | 0 | x | 1 | 0 | -2 | x | x | x | x
COC(=O)c1cc(-c2cccc3ccccc23)c(=O)n2c1CCC2 | -20 | 0 | x | 1 | x | -64 | x | x | x | x
O=C(O)C1Nc2c(C(F)(F)F)ccc(Cl)c2C2C=CCC12 (stereo not given) | -6 | 2 | 103 | 27 | 1 | 6 | x | x | x | x
O=S1(=O)c2ccc(N3CC[C@H](O)C3)cc2OCCCN1C1CC1 | -2 | 0 | x | 11 | x | -11 | x | x | x | x
COc1ccc(NC(=O)CSc2nc3nc(-c4cccs4)cc(C(F)(F)F)c3c(=O)[nH]2)c(OC)c1 | -67 | 2 | 101 | 19 | 23 | -223 | x | x | x | x
Cc1ccc([C@H]2N[C@]3(CCCN(Cc4ccc(C(F)(F)F)cc4)C3=O)[C@H]3C(=O)N(Cc4ccccc4)C(=O)[C@@H]23)cc1 | 12* | 0 | 104 | 2 | -2 | 28* | 4 | 1 | 34* | 20*
Cc1ccc(C(=O)N2CCC[C@@H]2C(=O)N2CCC[C@@H]2C(=O)NCc2ccccc2)cc1C | -2 | 0 | x | -1 | x | -2 | x | x | x | x
CC(C)[C@H](NC(=O)OC(C)(C)C)c1cc(C(=O)NC2CC2)c(N)s1 | 0 | 0 | x | 1 | 0 | -14 | x | x | x | x
O=C(c1cc(COc2cccc(C(F)(F)F)c2)on1)N1CCC(c2ccccc2)CC1 | 12* | 1 | 116 | 0 | 0 | 26* | 5 | 2 | 35* | 20*
CN(C)c1ccc(C(CNC(=O)c2ccccc2F)c2c[nH]c3ccccc23)cc1 (stereo not given) | 6 | -1 | 88 | 9 | 1 | 11 | x | x | x | x
Cc1nn(Cc2c(F)c(F)c(F)c(F)c2F)c(C)c1NC(=O)c1ccc(COc2ccc(Cl)cc2Cl)o1 | 11* | 0 | 104 | 0 | 7 | 25* | 5 | 2 | 45* | 19*
O=C(NCCC1=CCCCC1)c1ccc2c(c1)N(Cc1ccccc1)C(=O)CS2 | 17* | 1 | 105 | 3 | 0 | 27* | 8 | 2 | 26* | 13*
Cc1ccc(Nc2nc(N)nc(CSc3nc4ccccc4s3)n2)cc1 | 13* | 0 | 99 | 10 | 5 | 29* | 11 | 4 | 43* | 25*
CC(=O)Nc1c(-c2ccc(F)cc2)nc2ncccn12 | -304 | 12 | x | 4 | x | i | x | x | x | x
N/C(=N\N=C\c1ccnc2ccccc12)SC1CC(=O)N(c2ccc(Br)cc2)C1=O (stereo not given) | 4 | 0 | 90 | 23 | 2 | 6 | x | x | x | x
COc1cc(NC(=O)c2ccno2)cc(C(=O)Nc2cccc(C(F)(F)F)c2)c1 | 12* | 0 | 97 | 6 | 35 | 28* | 0 | 0 | 25* | 13*
COc1cccc(C(=O)N[C@H](C(=O)N2CCC[C@H]2C(=O)NCCc2ccccc2Cl)C2CCCCC2)c1 | -3 | 0 | x | 2 | x | -6 | x | x | x | x
O=C(Nc1nc(-c2ccco2)c(-c2ccco2)s1)c1ccc(F)cc1F | -3 | -4 | 95 | 29 | 0 | -15 | x | x | x | x
Cc1ccc(C(=O)NCCSc2ccc(Cl)cc2)cc1S(=O)(=O)Nc1ccccc1 | 11* | 0 | 80 | 6 | 48 | 25* | 7 | 2 | 27* | 16*
O=C(COC(=O)c1ccccc1C(=O)OCC(=O)NCCc1c[nH]c2ccccc12)NCCc1c[nH]c2ccccc12 | 9.1* | 0 | 103 | 4 | 0 | 25* | 7 | 2 | 28* | 11*
CCCS(=O)(=O)NC(=O)C1(C)CCN(C(=O)c2ccc(OC)c(F)c2)C1 (stereo not given) | x | x | x | x | 0 | x | x | x | x | x
C=C[C@H]1C(C(=O)OCC)=CC[C@@H](c2ccccc2)N1S(=O)(=O)c1ccc(C)cc1 | 13* | 1 | x | 4 | 0 | 28* | 4 | 1 | 16 | 7
O=S(=O)(N/N=C/c1cn(Cc2ccccc2)c2ccccc12)c1ccccc1 | 9.6* | -1 | 96 | 29 | 5 | 24* | 11 | 4 | 36* | 19*
O=S(=O)(c1cccc(-c2cn3cccnc3n2)c1)N1CCCCCC1 | -413 | 5 | 107 | 9 | -3 | i | x | x | x | x
O=C(OCc1csc(Nc2ccccc2)n1)c1ccc(Cl)cc1 | 12* | -1 | 105 | 2 | 0 | 24* | 11 | 4 | 45* | 18*
SMILES | ADAM17 inh | proKLK7 act | Pemphigus Ab inh | rCAG binder | MPTP inh | ADAM10 inh | ADAM10 confirm | ADAM17 ctr | ADAM10 ctr | ADAM17 confirm
Cc1[nH]c2ccccc2c1C(=O)C(=O)N1CCN(c2cccc(Cl)c2)CC1 | 18* | 0 | 104 | 7 | 0 | 24* | 2 | 0 | 25* | 8.8*
O=C(Nc1cnn(Cc2ccc(F)cc2)c1)C(c1ccccc1)c1ccccc1 | 14* | 0 | 104 | 2 | -23 | 23* | 3 | 1 | 22* | 14*
CN[C@@H](CO)C(=O)NC[C@H]1O[C@@H](n2cc(C)c(=O)[nH]c2=O)C[C@@H]1O | -5 | 0 | x | 1 | 0 | -10 | x | x | x | x
O=c1ccc2cc(O)c(O)cc2o1 | i | -56 | 93 | 9 | -2 | i | x | x | x | x
O=C(OCCOc1cccc(Cl)c1)C1CCN(S(=O)(=O)c2ccccc2)CC1 | 8.6* | 0 | 113 | 1 | 2 | 21* | 6 | 2 | 21* | 11*
C=CCNC(=O)C(=O)Nc1ccc2c(c1)N(S(=O)(=O)c1cccs1)CCC2 | 2 | 0 | 104 | -2 | -2 | 2 | x | x | x | x

Bioassay records deposited in PubChem BioAssay by several laboratories.
